MARV entry inh: inhibitors of Marburg virus binding or cell entry | Marburg virus pseudotyped entry inhibition, cell reporter | Potency, µM (highest dose often 37.8 µM), for the others: top-dose activity change, negative = inhibition, most hits filed as inhibitors | hit rate 1.8% among 300,000; calls by dose curve; tested in HEK293 cells; further: potency means the concentration at half of the fitted maximal effect
VACV mCherry inh: vaccinia inhibition (mCherry reporter); Vaccinia virus mCherry reporter infection, fluorescence; Potency, µM (top dose mostly 36.5 µM), for the others: at the top dose activity change, negative = inhibition, usual class: inhibitors; hit rate 0.63% among 310,000; calls by dose curve; tested in A549 cells; further: potency means the concentration at half of the fitted maximal effect; nearly all actives have a fitted effect of over 35% in size
HCMV antiviral: blocks human cytomegalovirus replication | HFF cells, HCMV-luciferase reporter, 72 h; active compounds read low | activity change, negative = inhibition, % at 57.5 µM | hit rate 4.5% among 410,000; in the data active means activity change below about -60%; inconclusive means no clear call, values can overlap the other calls; inactive means above about -39%
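Two-dose cell screen: HFF monolayers treated with compounds and infected with luciferase-expressing HCMV at 1 PFU/cell, 72 h at 37C, then lysed for luciferase measurement.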
HCV inhibitor: HCV inhibition. Potency, µM (series often up to 41.8 µM), for the others: at the highest dose activity change, negative = inhibition, most hits filed as inhibitors. Huh7.5.1 HCVcc-Cre infection, luciferase reporter, 44 h. AID 651820. hit rate 3.4% among 340,000; active means well fitted inhibition curve with a large enough effect; inconclusive means small, poorly fitted or top-dose-only effect, or another doubt; inactive means no such curve, though single readings can be large or run the other way; further: potency means the concentration at half of the fitted maximal effect
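Whole-lifecycle infectious HCVcc-Cre system; cells 1,000/well, compound then virus (~0.5 moi) added 4 h after plating, 44 h culture. Luciferase read 15 sec following 15 min substrate incubation, room temp.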
Lassa entry inh: Lassa virus entry inhibition. Lassa virus pseudotype entry inhibition, cell reporter. Potency, µM (doses to about 37.9 µM), for the others: top-dose activity change, negative = inhibition, most hits filed as inhibitors. hit rate 1.2% among 300,000; calls by dose curve; tested in HEK293 cells; further: potency means the concentration at half of the fitted maximal effect; nearly all actives have a fitted effect of over 50% in size
VACV Venus inh: vaccinia inhibition (Venus reporter) | Potency, µM (titrated, usually from 36.5 µM), inactives show at the highest dose activity change, negative = inhibition, hits mostly inhibitors | Vaccinia virus Venus reporter expression, fluorescence | AID 720580 | hit rate 0.46% among 330,000; calls by dose curve; tested in A549 cells; further: potency means the concentration at half of the fitted maximal effect; nearly all actives have a fitted effect of over 30% in size
* = called active by the depositor; [ ] = remark or other dose. Hits are enriched below; roughly 7.8% of the tested compounds scored in any of these assays. On the % scale 0 is the no-effect control and ±100 the full control effect.

How did CC(C)COc1ccc(N)cc1OCC(C)C do in these assays?
MARV entry inh: 17%[46.1 µM]; VACV mCherry inh: 4%; HCMV antiviral: -39; HCV inhibitor: 2.8µM*; Lassa entry inh: 0%; VACV Venus inh: 9%

How did COc1ccc(NC(=O)COC(=O)c2cccn2C)cc1S(=O)(=O)N1CCCCC1 do in these assays?
MARV entry inh: inconclusive; VACV mCherry inh: inactive; HCMV antiviral: -69*; HCV inhibitor: inconclusive; Lassa entry inh: 9%[46.1 µM]; VACV Venus inh: -13%

How did Cc1cc(-c2ccnc(-n3ncc(C(=O)NCC(C)(C)N4CCOCC4)c3C)n2)c(C)s1 do in these assays?
VACV mCherry inh: 8%; VACV Venus inh: 22%

How did Cc1nn(Cc2ccc(Cl)cc2Cl)c(C)c1NC(=O)CCl do in these assays?
MARV entry inh: inconclusive; HCMV antiviral: inconclusive; HCV inhibitor: 13µM*; Lassa entry inh: inconclusive

Results for O=C(NCCc1ccccc1Cl)c1ccc2c(c1)nc1n2CCCCC1 ?
VACV mCherry inh: -17%; HCMV antiviral: -81*; Lassa entry inh: inconclusive; VACV Venus inh: -17%

Results for O=C(/C=C/c1c(F)cccc1Cl)Nc1ncccn1 ?
MARV entry inh: -4%; VACV mCherry inh: -21%; HCMV antiviral: 21; HCV inhibitor: 4%; Lassa entry inh: 16%; VACV Venus inh: -5%

How did COc1cccc(S(=O)(=O)NCc2ccc(C(=O)N3CCN(c4ccccc4)CC3)cc2)c1 do in these assays?
HCMV antiviral: -32; HCV inhibitor: inconclusive

What do the screens show for `COc1cccc(CN2CC3(CCN(C)CC3)c3c(n(C)c4cc(OC)ccc34)[C@H]2CO)c1`?
HCMV antiviral: -14

What do the screens show for `COc1ccc(OC)c(/C=C2\C=Cc3ccccc32)c1`?
VACV mCherry inh: 13%; VACV Venus inh: -18%

Results for COc1ccc2c(c1)CCc1c(C(=O)Nc3cc(C)n(Cc4ccc(Cl)cc4)n3)noc1-2 ?
MARV entry inh: -3%; HCMV antiviral: -64*; HCV inhibitor: -1%

What do the screens show for `CCOC(=O)C1=C(CC)Nc2ccccc2N=C1NC(=O)c1ccc(S(=O)(=O)N(C)C)cc1`?
MARV entry inh: -8%; VACV mCherry inh: inconclusive; HCMV antiviral: -12; HCV inhibitor: -13%; Lassa entry inh: -10%; VACV Venus inh: inconclusive

What do the screens show for `CCOc1ccc2c(c1)c(N=NC(N)=S)c(O)n2C`?
HCMV antiviral: -40; HCV inhibitor: 1%

What do the screens show for `COC[C@H]1OC(=O)c2coc3c2[C@@]1(C)C1=C(C3=O)[C@H]2CCC(=O)[C@@]2(C)C[C@H]1OC(C)=O`?
MARV entry inh: 0.045µM*

What do the screens show for `CC(C)N(C(=S)Nc1cc(S(=O)(=O)N2CCOCC2)ccc1Cl)c1ccccc1`?
MARV entry inh: inconclusive; VACV mCherry inh: -17%; HCMV antiviral: -9; HCV inhibitor: 3%; Lassa entry inh: 0%; VACV Venus inh: -1%

How did CC(C)N1CCc2c(sc(NC(=O)c3ccc([N+](=O)[O-])o3)c2C(N)=O)C1 do in these assays?
HCMV antiviral: -98*

How did COc1cccc(S(=O)(=O)Nc2ccc3c(c2)[C@@H]2C[C@@H](CC(=O)NCc4ccc(Cl)cc4)O[C@@H](CO)[C@@H]2O3)c1 do in these assays?
VACV mCherry inh: -23%; HCMV antiviral: -78*; VACV Venus inh: -19%

What do the screens show for `N#C/C(=C\c1ccc(OCc2ccc(C(=O)O)cc2)cc1)C(=O)N1CCOCC1`?
MARV entry inh: 0.92µM*; HCMV antiviral: -4; HCV inhibitor: 10%; Lassa entry inh: 1.8µM*

Results for COc1cc(/C=C(\C#N)C(=O)N2CCOCC2)ccc1OCc1ccccc1 ?
MARV entry inh: 26%[46.1 µM]; VACV mCherry inh: -15%; HCMV antiviral: -16; HCV inhibitor: -12%; VACV Venus inh: -17%

Results for Nc1nonc1-n1nnc(C(=O)N/N=C/c2ccc(O)cc2)c1CN1CCCCCC1 ?
VACV mCherry inh: inactive; HCMV antiviral: -61*; HCV inhibitor: 11%; VACV Venus inh: -15%

What do the screens show for `CC(=O)c1ccc(OCc2cc(C(=O)N3CCC(c4ccncc4)CC3)no2)cc1`?
HCMV antiviral: -81*; HCV inhibitor: inconclusive

Results for CCCNC(=O)Cn1cccc1C(=O)c1ccccc1 ?
MARV entry inh: 10%; VACV mCherry inh: -8%; HCMV antiviral: -21; HCV inhibitor: 18%; Lassa entry inh: 28%; VACV Venus inh: 0%

How did COC(=O)c1ccccc1C(=O)N1CCc2c(cnc(C)c2CNC(=O)c2ccccc2F)C1 do in these assays?
VACV mCherry inh: -11%; VACV Venus inh: -5%

Results for CCSc1nc2n(n1)C(c1ccc(CC)cc1)C(C(=O)Nc1ccccc1OC)=C(C)N2 (stereo not drawn) ?
VACV mCherry inh: -26%; HCMV antiviral: -1; Lassa entry inh: 14%[46.1 µM]; VACV Venus inh: -24%

How did CCOC(=O)c1ccc(N2C(=O)c3n[nH]c(-c4cccs4)c3C2c2ccc(OC)cc2OC)cc1 (stereo not drawn) do in these assays?
MARV entry inh: inconclusive; VACV mCherry inh: 13µM*; HCMV antiviral: -92*; Lassa entry inh: inconclusive; VACV Venus inh: inconclusive

How did O=C(NCCN1CCOCC1)c1ccc2ccccc2c1 do in these assays?
MARV entry inh: inconclusive; VACV mCherry inh: -14%; HCMV antiviral: -30; HCV inhibitor: 10%; Lassa entry inh: 1%; VACV Venus inh: -20%

How did Cc1ccc(-n2c(=O)c3c4c(sc3n3c(C)nnc23)CO[C@H](C(C)C)C4)cc1 do in these assays?
MARV entry inh: 13%

Results for CC(C)c1nn2c(=O)cc(COC(=O)c3ccccc3NC(=O)c3cccc(Cl)c3)nc2s1 ?
VACV mCherry inh: inactive; HCMV antiviral: -30; Lassa entry inh: 17%[46.1 µM]; VACV Venus inh: -21%

Compound activity: PubChem BioAssay, National Center for Advancing Translational Sciences (NCATS)
